Source: PubChem BioAssay
In the library only some 12% were active in any assay of this set; here they are far more common.
Cycloheximide cs: counter-screen for Shiga toxin inhibitors: cycloheximide protein synthesis inhibition | max response, % | AID 2314 | 300,000 tested, 12% active | cell reporter, cycloheximide protein synthesis inhibition counterscreen; in the data active means max response mostly above about 13%, no sharp cut-off; inactive means mostly below about 14%; further: read at 38.3 µM for the half of the compounds with a filed dose; 0% is about no effect
Shiga inhibitor: Shiga toxin inhibition; 290,000 tested, 9.2% active; Vero cells, Shiga toxin protein synthesis inhibition reporter; inhibition, % at 38.7 µM; in the data active means inhibition mostly above about 28%, no sharp cut-off; inactive means mostly below about 43%; further: 0% is about no effect
SARS PLpro yeast: SARS-CoV PLP inhibition in yeast; S. cerevisiae expressing SARS-CoV PLpro, growth rescue; 330,000 tested, 0.19% active; AID 485353; Potency, µM (doses to about 32.9 µM), for the others: at the highest dose activity, positive = growth rescue, actives largely listed as activators; further: potency means the concentration at half of the fitted maximal effect; 0% is about no effect; nearly all actives have a fitted effect of over 55% in size
NS1 inh: influenza NS1 inhibition; Potency, µM (top dose mostly 46.1 µM), for the others: at the top dose activity, positive = more growth; 270,000 tested, 0.4% active; further: potency means the concentration at half of the fitted maximal effect; actives are rising curves; nearly all actives have a fitted effect of over 50% in size
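Read-out: OD600 growth recovery of NS1-expressing budding yeast. Cells grown overnight at 30C in -URA glucose medium, washed, resuspended and diluted 1:100 in 2% galactose assay medium, pH 6.0. Same strain lacking NS1 served as positive control.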
Flu NS1 inh: validation of influenza NS1 protein function inhibitors; shares compounds with NS1 inh; influenza NS1 function cell assay, 15-point titration; activity change, negative = inhibition, % at 32.9 µM; 1,400 tested, under 10 active; AID 492980; further: 0% is about no effect
* = called active by the depositor. Unless noted, the call rests on the fitted dose curve.

Results for O=C(NC(=S)NC1CCCC1)c1ccccc1Br ?
Cycloheximide cs: -1.5; Shiga inhibitor: 9.4; SARS PLpro yeast: 27.8%; NS1 inh: inconclusive

How did CCCCNC(=S)N/N=C1\C(=O)c2cccc3cccc1c23 do in these assays?
Cycloheximide cs: 0.7; Shiga inhibitor: -7.1; SARS PLpro yeast: 15.1%; NS1 inh: 1.9%

What do the screens show for `Cc1nn(C)c2nc(NNC(=O)Nc3cc(Cl)nc(Cl)c3)cc(C(C)C)c12`?
Cycloheximide cs: 4.0; Shiga inhibitor: 13.8

How did CC(C)(C)C(=O)/C=c1\[nH]c(=O)/c(=C\c2ccccc2F)s1 do in these assays?
Cycloheximide cs: 7.7; Shiga inhibitor: -3.4; SARS PLpro yeast: -1.7%

What do the screens show for `COC(=O)C1=C(C)OC(N)=C(C#N)C1c1c(C)nn(C)c1C` (centres undefined)?
Cycloheximide cs: -3.0; Shiga inhibitor: -14.8; SARS PLpro yeast: 9.7%; NS1 inh: 2.24µM*; Flu NS1 inh: 9.7

How did C=CCOc1cccc(/C=N/NC(=O)CN2CCCCC2)c1 do in these assays?
Cycloheximide cs: 6.9; Shiga inhibitor: -1.7; SARS PLpro yeast: -2.3%; NS1 inh: 0.3%

How did Cc1ccc(C2N(c3ccc(F)cc3)C(=O)C3CCCN32)cc1 (centres undefined) do in these assays?
Cycloheximide cs: -0.2; Shiga inhibitor: 8.6; SARS PLpro yeast: 2.8%; NS1 inh: 1.78µM*; Flu NS1 inh: -8.9

What do the screens show for `CCOc1ccc(S(=O)(=O)c2c(C(=O)c3ccc(C)cc3)cnc3cc4c(cc23)OCCO4)cc1`?
Cycloheximide cs: 3.7; Shiga inhibitor: 15.8; SARS PLpro yeast: -2.4%; NS1 inh: 14.1µM*; Flu NS1 inh: -13.5

Results for COc1ccccc1NCC(=O)N/N=C/c1cccnc1 ?
Cycloheximide cs: 12.9; Shiga inhibitor: 3.8; SARS PLpro yeast: -0.2%; NS1 inh: 3.16µM*; Flu NS1 inh: 32.2

How did COC(=O)Cc1cc(=O)n(-c2ccccc2)[nH]1 do in these assays?
Cycloheximide cs: 1.1; Shiga inhibitor: -10.4; SARS PLpro yeast: 2.9%; NS1 inh: 8.91µM*; Flu NS1 inh: 36.9

What do the screens show for `CCCSc1nc2c(c(=O)n(C)c(=O)n2C)n1C`?
Cycloheximide cs: -4.0; Shiga inhibitor: 11.4; SARS PLpro yeast: -0.9%; NS1 inh: 0.3%

Results for Cc1ccc(C(=O)CSc2nc(O)cc(=O)[nH]2)cc1C ?
Cycloheximide cs: 0.8; Shiga inhibitor: -2.1; SARS PLpro yeast: 9.6%; NS1 inh: 7.94µM*; Flu NS1 inh: inconclusive

What do the screens show for `COC(=O)[C@H](CC(C)C)N(Cc1ccccc1)S(=O)(=O)N(Cc1ccc(OC)cc1)[C@@H](CC(C)C)C(=O)OC`?
SARS PLpro yeast: -5.1%

Results for O=c1cc(O)c2sc3nc(-c4cccnc4)cc(C(F)(F)F)c3c2[nH]1 ?
Cycloheximide cs: -4.1; Shiga inhibitor: 17.3; SARS PLpro yeast: 14.3%; NS1 inh: 10µM*; Flu NS1 inh: 17.6

What do the screens show for `O=C(NC1C=CS(=O)(=O)C1)c1ccccc1` (centres undefined)?
Cycloheximide cs: -7.3; Shiga inhibitor: -9.9; SARS PLpro yeast: 0.5%; NS1 inh: 4.1%

What do the screens show for `CC[C@@H](C)[C@H]1O[C@]2(CC[C@@H]1C)C[C@@H]1C[C@@H](C/C=C(\C)[C@@H](O[C@H]3C[C@H](OC)[C@@H](O[C@H]4C[C@H](OC)[C@@H](O)[C@H](C)O4)[C@H](C)O3)[C@@H](C)/C=C/C=C3\CO[C@@H]4[C@H](O)C(C)=C[C@@H](C(=O)O1)[C@]34O)O2`?
NS1 inh: 7.08µM*; Flu NS1 inh: -1.4

Results for CCn1c(/C=C/c2ccccc2)nc2ccccc2c1=O ?
Cycloheximide cs: 2.3; Shiga inhibitor: 19.3; SARS PLpro yeast: 1.1%; NS1 inh: -35.1%

How did CCCCOc1c(Br)cc(/C=C2\N=C(C)OC2=O)cc1OCC do in these assays?
Cycloheximide cs: 5.3; Shiga inhibitor: -6.8; SARS PLpro yeast: 9.1%; NS1 inh: 3.55µM*; Flu NS1 inh: -1.6

Results for CCc1ccc(NC(=O)c2cc(-c3ccc(F)cc3)on2)cc1 ?
Cycloheximide cs: 3.4; Shiga inhibitor: 30.7; SARS PLpro yeast: -1.2%

How did O=C(CNC(c1ccccc1)c1ccccc1)Nc1ccccc1Br do in these assays?
Cycloheximide cs: 4.0; Shiga inhibitor: -4.7; SARS PLpro yeast: -6.5%; NS1 inh: -3.2%

What do the screens show for `S=C(c1ccc(-c2cc(Cl)ccc2Cl)o1)N1CCOCC1`?
Cycloheximide cs: 1.7; Shiga inhibitor: -4.1; SARS PLpro yeast: -10.2%; NS1 inh: -4.8%
